Molecules are shown by their SMILES. About 1,200 (3.2%) of roughly 38,000 compounds showed an effect of 50% or more. The median lay at about -58%. What follows is part of a selection rich in strong results, with near analogues and random picks from the rest.

For this test, the system named is Plasmodium falciparum. Nature of the test: Calibr Malaria Delayed Death Assay SOP. Particulars: concentration 4.99e-06 (unit not given; other assays of the set use mol/L). Further details: scale not given: in the data most compounds retested in dose-response had high values. The test is classed as functional, organism-based.
For `Cc1ccc(C)c(S(=O)(=O)NC(=O)c2cccc3c2OCCO3)c1`, the “Percent Effect” value is -117.7%. To `O=C(COc1coc(CN2CCCCC2)cc1=O)Nc1ccccc1Cl` belongs -97.93%; to `O=C(Nc1cccnc1)C1Cc2nc(-c3ccsc3)sc2N1CC1CC1.O=C(O)C(F)(F)F` (centres undefined), -160.3%; to `COCc1cc(CNCc2c(C)n(CC(C)C)c3ccccc23)n[nH]1`, -32.81%.

In the case of `CCN(CC)C1CCN(C(=O)NCc2c(C)noc2C)CC1`, the “Percent Effect” value is -63.79%. To `COCCN1CC[C@H](OC)[C@@H]1Cc1ccccc1.O=C(O)C(F)(F)F` belongs 62.78%; to `Cc1ccccc1CCC1CCCN(Cc2nnc(-c3ccco3)o2)C1` (centres undefined), -11.7%; to `Cc1nn(C)c(C)c1C1CCCN1CCCc1nc2ccccc2o1` (centres undefined), 18.49%. On to `FC(F)(F)c1ccc(-c2cc(NC3CCNCC3)nc3[nH]ccc23)nc1`, for which the “Percent Effect” value is given as -115.3%. For the compound `COC[C@@]12CCO[C@@H]1CCN(C(=O)Cc1ccc(C)cc1)C2`, the “Percent Effect” value is on record as -64.19%. To `CO[C@H]1CN(C(C)C)C[C@@H]1NC(=O)Nc1ccc2oc(C)cc2c1` belongs -10.12%; to `c1cncc(NCCNC2CCCNC2)c1` (centres undefined), -4.225%.

Consider `Cc1cn2c(n1)C(CNCC1=Cc3ccccc3OC1)CCC2` (centres undefined), for which the “Percent Effect” value amounted to 78.44%.

In the case of `Cc1cc(C)cc(CN2CCC3(CC2)CC(Nc2ncccn2)CO3)c1.O=C(O)C(F)(F)F` (centres undefined), the “Percent Effect” value amounted to 60.22%. On to `CC(C)c1nccc(CN2CCC(c3nc4ccccc4n3C)CC2)n1`, for which the “Percent Effect” value is listed as -101.6%. For `c1ccc2c(c1)nnn2CCCNC1CCOC2(CCOCC2)C1` (centres undefined) the value was -5.834%; for `CCOCC1CN(C(=O)Cc2ccccn2)Cc2cnn(CC)c21` (centres undefined), -151.3%. For `CC(COc1ccccc1)NCc1cn2ccccc2n1` (centres undefined) the value was -27.04%; for `O=C1N(Cc2cccc(F)c2F)CCCC1(O)CN1CCCOCC1` (centres undefined), 40.89%; for `O=C(O)C(F)(F)F.O=C(O)C(F)(F)F.c1cncc(-c2ncnc3c2CCN(Cc2ccsc2)CC3)c1`, -128.4%. For `COc1cccc(N2C(=O)CC3(CCCNC3)C2=O)c1.Cl` (centres undefined) the value was -161.5%; for `NC(=O)NC(=O)CCN1CCCC1c1cccc2c1OCCO2` (centres undefined), 22.71%; for `Cn1nccc1-c1nnn2c1COC(CNCc1nccs1)C2.O=C(O)C(F)(F)F` (centres undefined), -38.88%. Take `COCC1CC2(CCN(Cc3ccco3)CC2)CN1C(C)C.O=C(O)C(F)(F)F.O=C(O)C(F)(F)F` (centres undefined): the “Percent Effect” value was found to be 63.6%.

Regarding `Cc1cccc(NC(=O)CN2C(=O)CC(C)(C)c3ccccc32)n1`, the “Percent Effect” value is -54.59%. To `CNCCCNC1CCN(c2ccc(-n3ccnc3)cc2)CC1` belongs 32.68%; to `CN(CCCc1cc(-c2ccc(F)cc2)n[nH]1)C(=O)CCn1cncn1`, -232.6%; to `c1cc(CNCC2CNc3ccnn3C2)cc(N2CCOCC2)n1` (centres undefined), -156.8%. For `COc1cccc(CNC(C)Cn2cccn2)c1OC.Cl` (centres undefined) the value was -25.91%; for `COc1cccc([C@@H]2CCN(Cc3c[nH]c(C)n3)C[C@H]2O)c1`, -37.12%; for `CC1CN(c2ncccc2C(=O)Nc2cccc3c2CCCC3)CCN1` (centres undefined), 10.16%. To `CCOCCN1CCN(CC(O)c2ccc(C(F)(F)F)cc2)CC1` (centres undefined) belongs 21.93%.

On to `Cc1noc(C)c1-c1n[nH]c2c1CN(S(=O)(=O)c1cccs1)CC2`, for which the “Percent Effect” value is -28.6%. Consider `Cc1noc(C)c1CN1C[C@@H]2COC[C@]2(COc2ccc(C#N)cn2)C1`, for which the “Percent Effect” value is reported as -26.6%.

Regarding `Cc1ncncc1C(=O)N1CCOC(c2nc(C(C)C)n[nH]2)C1` (centres undefined), the “Percent Effect” value is recorded as -146.2%.

For the compound `CC(Nc1ccc(Br)cc1)c1nc(C2CC2)no1` (centres undefined), the “Percent Effect” value is -70.57%.

Turning to `O=C(C1CC1)N1CCCN(c2ncnc3c2CCNCC3)CC1`, the “Percent Effect” value is given as -49.17%. For `Cc1nc2c(c(NC3CCN(Cc4cccnc4)CC3)n1)CCNCC2` the value was -53.07%; for `CC(NCc1ccncc1)c1cc2c(cc1Br)OCCO2` (centres undefined), 7.247%; for `CCN1CCC(CNS(=O)(=O)N2CCc3ccccc3C2)C1` (centres undefined), 54.33%. For `Cc1cccn2cc(CNCc3cccc4c3OCCCO4)nc12` the value was 52.57%; for `c1ccc(-c2nc3c(c(NCCCn4cncn4)n2)CCNCC3)nc1`, -4.332%; for `CCOc1cccc(C(=O)N(CCC#N)Cc2ccccn2)c1`, -89.54%.

Regarding `C[C@@H]1CN(C2(C(=O)N3CCNCC3)Cc3ccccc3C2)C[C@H](C)O1`, the “Percent Effect” value was determined as 61.74%. For `CCc1nnc(CN2CCCCC2Cn2cncn2)o1` (centres undefined) the value was -69.23%; for `CSC(C)(C)CNC(=O)NC1CCN(CC2CC2)C1` (centres undefined), -39.54%; for `Cc1nn(CC(O)CN2CCC(C)CC2)c(=O)c(C#N)c1C` (centres undefined), -55.82%. To `O=C(O)C(F)(F)F.O=C1[C@H]2CN(S(=O)(=O)c3ccccc3)C[C@H]2CN1Cc1cccnc1` belongs 0.7029%; to `COCCN1CCCC(c2nccnc2Nc2nc(C)cs2)C1` (centres undefined), -10.08%; to `COc1cc2c(cc1CNC(=O)C(C)n1ccnc1C(C)C)CCC2` (centres undefined), 59.1%. For `CCCn1ncc(-c2ccnc(NC3CCSC3)n2)c1C` (centres undefined) the value was -9.069%; for `Cc1cc(CN2CCC(C3CCN(CCc4ccccc4)C3)CC2)[nH]n1` (centres undefined), 35.64%. `O=C(c1ccco1)N1Cc2nccn2CC(Cn2ncccc2=O)C1` (centres undefined): the “Percent Effect” value is on record as -89.1%. For `NC(=O)NC(=O)CCN1CCN(c2nccs2)CC1` the value was -12.95%. To `Cc1cccc(CN2C[C@@H]3CCCO[C@@H]3[C@H](NS(C)(=O)=O)C2)n1` belongs -67.26%. To `O=C(NCCn1cccn1)c1ccn(-c2cccc(F)c2)n1` belongs -72.56%; to `O=C(NCc1ccon1)N1CCC(n2ccc(C(F)(F)F)n2)CC1`, -25.88%. In the case of `CCC(=O)Nc1cccc(OCC(=O)N(C)CCCC2CCCO2)c1` (centres undefined), the “Percent Effect” value is -128%.

As for `CNC(=O)c1ccc(CNC(=O)c2ccc(Cl)cc2F)cc1`, the “Percent Effect” value is -28.69%. To `COc1cccc(CN2CCC3(CC(Nc4ccncn4)C3)C2)c1F` (centres undefined) belongs -62.87%.

Regarding `O=C(Nc1cc(C(F)(F)F)c[nH]c1=O)C1CCCO1` (centres undefined), the “Percent Effect” value is -102.8%. Take `CCC(CNC(=O)c1ccccc1Br)N1CCc2ccccc2C1` (centres undefined): the “Percent Effect” value is given as 39.24%. For `COc1cc(CNCc2ccc(C(C)O)cc2)cc2c1OCO2` (centres undefined) the value was 7.669%; for `CN1CCN(Cc2ccccc2CNC(=O)c2cc(Br)ccc2F)CC1`, 76.59%. For the compound `COc1cc(CNCC(O)c2ccccc2)cc2c1OCO2.Cl` (centres undefined), the “Percent Effect” value worked out at 59.91%. Regarding `COc1ccc(C(CC(=O)O)NC(=O)CCc2cccs2)cc1OC` (centres undefined), the “Percent Effect” value is -100.1%.

Regarding `COc1ccc(C(C)NCc2cscn2)cc1Cn1cccn1` (centres undefined), the “Percent Effect” value was 71.39%. For `CC1CC(NS(=O)(=O)c2ccc(C(F)(F)F)nc2)C1` (centres undefined) the value was -159.1%; for `Cc1ccc(S(=O)(=O)NCC(O)c2ccoc2)s1` (centres undefined), -144.6%; for `Cn1cc(CN2CC[C@@H]3[C@H]2CCC(=O)N3c2ccccc2)cn1.O=C(O)C(F)(F)F`, -62.18%.

Consider `CCC(CNC1CCN(C(C)=O)CC1)Oc1ccccc1Cl` (centres undefined), for which the “Percent Effect” value was 48.49%. For `N[C@H]1CN(S(=O)(=O)c2cccnc2)C[C@@H]1C1CC1` the value was -65.5%; for `CC(C)CC(NCc1cscn1)c1ccccn1` (centres undefined), 28.89%.

As for `CC(=O)N1CCO[C@@H]2CN(Cc3cccc(Cl)c3)C[C@@H]2C1.O=C(O)C(F)(F)F`, the “Percent Effect” value is -40.86%. For `COc1cc(OC)nc(N2CCCC(c3nccn3CCN(C)C)C2)n1` (centres undefined) the value was -26.11%; for `O=C(N1CCOCC1)[C@@]12CCO[C@@H]1CCN(Cc1cccc(F)c1)C2.O=C(O)C(F)(F)F`, -31.47%.

Consider `O=C(O)C(F)(F)F.O=C(c1ccccc1F)N1CCC2(CC1)CC(N1CCCC1)CO2` (centres undefined), for which the “Percent Effect” value is -57.39%. For the compound `CCn1nnc2c1C(COC)CN(C(=O)Cc1ccccn1)C2` (centres undefined), the “Percent Effect” value is -16.62%. Regarding `Cc1nc(C)c(C)c(N2CCC(NCCOc3ccccc3)CC2)n1`, the “Percent Effect” value stood at 61.44%.

With `Fc1ccc2c(c1)C1(CCNCC1)CC2OCC1CC1` (centres undefined), the “Percent Effect” value is 69.13%. For `O=C(O)C(F)(F)F.O=C(O)C(F)(F)F.c1ccc(CN2CCC3(CC2)CN(c2ccccn2)CCO3)nc1` the value was -71.36%; for `Cc1cc2nc(C(C)C)cc(N3CCN(S(N)(=O)=O)CC3)n2n1`, -79.73%. With `Cc1ccsc1CN(CCCC(F)(F)F)Cc1ccccn1`, the “Percent Effect” value was -90.49%. For `c1ccc2[nH]c(C3CCN(Cc4nnc(C5CC5)o4)CC3)cc2c1` the value was -66.02%; for `O=C(NCCCn1ccccc1=O)c1cnc(-c2ccsc2)s1`, -39.04%. For `Cc1cc2n(n1)CC(CNCc1ccccc1Cn1cccn1)CN2` (centres undefined) the value was -15.62%; for `O=C(Cn1ccc2ccc(F)cc21)NC[C@@H]1CCCN2CCCC[C@H]12`, 36.3%. For `Cc1ccccc1CN(CCN(C)C)Cc1ccc(S(C)(=O)=O)cc1` the value was 79.52%; for `Cl.O=C1NC2(CCNCC2)CC1c1ccccc1` (centres undefined), -140.8%.

These data come from ChEMBL document CHEMBL3988442, “University of Dundee, Small-Polar-MMV Screening Library” (2021).
